Data taken from the supplement of paper PMC11732987, “Enantioselective OTUD7B fragment discovery through chemoproteomics screening and high-throughput optimisation” (Communications Chemistry, 2025).
Unmarked numbers belong to inactive results.

Experiments:
Test in all cases: log2 ratio of Biotin-Ahx-Ub-VS probe labelling (fragment/DMSO); higher = less target engagement (more negative = stronger competition), active = hit call of the paper (q ≤ 0.05, log2 ratio ≤ -1)
Conditions in all cases: compound concentration: 200 uM; treatment time: 3 h
[1] = molecular target: T1, USP42 (UniProt Q9H9J4)
T1 sequence (whole entry): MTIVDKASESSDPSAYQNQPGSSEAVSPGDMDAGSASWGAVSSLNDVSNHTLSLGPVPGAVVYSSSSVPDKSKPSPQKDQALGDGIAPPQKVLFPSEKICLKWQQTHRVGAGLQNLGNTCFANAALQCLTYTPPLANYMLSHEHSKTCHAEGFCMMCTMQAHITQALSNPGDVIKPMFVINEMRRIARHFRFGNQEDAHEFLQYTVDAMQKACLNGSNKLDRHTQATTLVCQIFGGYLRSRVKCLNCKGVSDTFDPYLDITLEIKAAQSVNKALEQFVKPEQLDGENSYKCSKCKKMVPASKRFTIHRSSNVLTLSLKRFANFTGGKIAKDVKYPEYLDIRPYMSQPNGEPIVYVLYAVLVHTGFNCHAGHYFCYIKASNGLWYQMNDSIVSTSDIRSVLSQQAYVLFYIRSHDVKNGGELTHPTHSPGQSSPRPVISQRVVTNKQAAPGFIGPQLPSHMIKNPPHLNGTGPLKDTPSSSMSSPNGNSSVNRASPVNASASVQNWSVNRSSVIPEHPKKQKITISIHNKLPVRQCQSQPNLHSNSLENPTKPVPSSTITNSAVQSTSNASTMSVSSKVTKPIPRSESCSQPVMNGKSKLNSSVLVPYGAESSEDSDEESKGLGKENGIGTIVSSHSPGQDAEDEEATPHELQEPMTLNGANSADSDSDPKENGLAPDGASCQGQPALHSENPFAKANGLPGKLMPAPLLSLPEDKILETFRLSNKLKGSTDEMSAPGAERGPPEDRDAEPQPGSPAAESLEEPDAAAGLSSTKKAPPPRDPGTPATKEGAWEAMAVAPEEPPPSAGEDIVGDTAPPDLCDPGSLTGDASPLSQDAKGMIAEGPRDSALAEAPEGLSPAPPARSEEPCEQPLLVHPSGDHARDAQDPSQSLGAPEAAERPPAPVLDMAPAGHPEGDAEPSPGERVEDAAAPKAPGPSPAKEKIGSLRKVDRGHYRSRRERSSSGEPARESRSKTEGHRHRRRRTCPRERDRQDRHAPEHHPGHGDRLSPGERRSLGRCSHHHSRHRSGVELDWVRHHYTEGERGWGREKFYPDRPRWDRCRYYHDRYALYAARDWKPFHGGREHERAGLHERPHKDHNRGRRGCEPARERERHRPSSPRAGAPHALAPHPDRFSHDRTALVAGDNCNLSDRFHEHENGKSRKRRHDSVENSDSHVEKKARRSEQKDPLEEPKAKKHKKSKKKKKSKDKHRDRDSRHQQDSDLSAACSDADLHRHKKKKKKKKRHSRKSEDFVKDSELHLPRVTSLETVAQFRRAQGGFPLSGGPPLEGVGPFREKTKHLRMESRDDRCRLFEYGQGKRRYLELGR
How it was run: (§1)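 Using Biotin-Ahx-Ub-VS at 0.5 µM final for 1 h, DUBs were labelled in HEK293T lysate (495 µg per sample) that had first been treated in triplicate with fragment at 200 µM or vehicle for 3 h. NeutrAvidin enrichment, LysC and trypsin digestion and diaPASEF LC-MS/MS followed. Spectronaut label-free quantities were global-median-normalised. Values are average log2 fragment/vehicle ratios by unpaired t-test, using proteins with ≥2 unique peptides.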

[2] = molecular target: USP46 (UniProt P62068)
Chain of USP46 (P62068 whole entry): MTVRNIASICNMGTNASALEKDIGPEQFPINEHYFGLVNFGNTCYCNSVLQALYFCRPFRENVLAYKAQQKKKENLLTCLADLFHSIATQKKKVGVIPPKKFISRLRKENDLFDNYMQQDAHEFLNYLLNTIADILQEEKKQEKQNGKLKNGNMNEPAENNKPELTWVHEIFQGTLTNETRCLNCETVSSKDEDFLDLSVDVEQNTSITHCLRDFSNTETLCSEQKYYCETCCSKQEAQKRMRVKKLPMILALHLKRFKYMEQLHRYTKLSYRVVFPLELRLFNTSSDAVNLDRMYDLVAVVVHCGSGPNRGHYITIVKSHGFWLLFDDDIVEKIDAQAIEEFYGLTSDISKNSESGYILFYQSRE
How it was run: as §1

[3] = molecular target: T2, USP47 (UniProt Q96K76)
T2 sequence (whole entry): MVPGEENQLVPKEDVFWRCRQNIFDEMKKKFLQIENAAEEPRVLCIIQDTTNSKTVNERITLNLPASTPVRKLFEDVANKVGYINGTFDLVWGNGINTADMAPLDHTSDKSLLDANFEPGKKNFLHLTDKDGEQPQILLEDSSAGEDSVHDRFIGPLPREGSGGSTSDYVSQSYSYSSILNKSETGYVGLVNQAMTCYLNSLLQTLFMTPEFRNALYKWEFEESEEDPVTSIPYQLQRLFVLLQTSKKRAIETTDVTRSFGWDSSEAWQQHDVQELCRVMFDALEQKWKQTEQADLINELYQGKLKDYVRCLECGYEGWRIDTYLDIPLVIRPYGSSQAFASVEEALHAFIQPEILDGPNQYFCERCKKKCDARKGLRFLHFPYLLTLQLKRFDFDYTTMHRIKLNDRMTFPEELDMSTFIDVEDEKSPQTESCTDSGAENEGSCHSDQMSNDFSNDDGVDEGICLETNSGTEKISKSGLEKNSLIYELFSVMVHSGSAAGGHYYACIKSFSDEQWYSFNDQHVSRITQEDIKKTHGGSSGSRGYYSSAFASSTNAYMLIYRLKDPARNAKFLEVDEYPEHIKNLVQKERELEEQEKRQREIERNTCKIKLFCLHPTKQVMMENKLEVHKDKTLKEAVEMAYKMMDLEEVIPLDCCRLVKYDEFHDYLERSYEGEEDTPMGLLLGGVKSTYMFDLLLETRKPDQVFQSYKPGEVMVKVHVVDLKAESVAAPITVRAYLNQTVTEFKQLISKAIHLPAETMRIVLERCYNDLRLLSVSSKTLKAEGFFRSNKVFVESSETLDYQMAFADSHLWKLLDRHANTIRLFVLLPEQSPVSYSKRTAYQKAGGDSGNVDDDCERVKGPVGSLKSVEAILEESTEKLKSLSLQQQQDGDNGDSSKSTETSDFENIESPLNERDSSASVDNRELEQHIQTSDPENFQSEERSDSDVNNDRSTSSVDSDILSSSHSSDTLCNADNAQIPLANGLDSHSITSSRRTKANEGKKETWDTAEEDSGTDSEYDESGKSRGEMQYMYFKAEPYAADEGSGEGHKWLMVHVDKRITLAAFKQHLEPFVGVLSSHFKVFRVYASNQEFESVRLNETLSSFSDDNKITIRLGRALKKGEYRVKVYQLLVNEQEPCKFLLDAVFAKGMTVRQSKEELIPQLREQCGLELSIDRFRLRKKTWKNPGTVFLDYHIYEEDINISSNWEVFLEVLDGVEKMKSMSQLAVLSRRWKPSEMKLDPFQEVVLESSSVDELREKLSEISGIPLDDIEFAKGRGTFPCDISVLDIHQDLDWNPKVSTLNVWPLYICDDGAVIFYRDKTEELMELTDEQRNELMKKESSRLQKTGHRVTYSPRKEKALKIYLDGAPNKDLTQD
How it was run: as §1

[4] = molecular target: T3, USP48 (UniProt Q86UV5)
T3 sequence (whole entry): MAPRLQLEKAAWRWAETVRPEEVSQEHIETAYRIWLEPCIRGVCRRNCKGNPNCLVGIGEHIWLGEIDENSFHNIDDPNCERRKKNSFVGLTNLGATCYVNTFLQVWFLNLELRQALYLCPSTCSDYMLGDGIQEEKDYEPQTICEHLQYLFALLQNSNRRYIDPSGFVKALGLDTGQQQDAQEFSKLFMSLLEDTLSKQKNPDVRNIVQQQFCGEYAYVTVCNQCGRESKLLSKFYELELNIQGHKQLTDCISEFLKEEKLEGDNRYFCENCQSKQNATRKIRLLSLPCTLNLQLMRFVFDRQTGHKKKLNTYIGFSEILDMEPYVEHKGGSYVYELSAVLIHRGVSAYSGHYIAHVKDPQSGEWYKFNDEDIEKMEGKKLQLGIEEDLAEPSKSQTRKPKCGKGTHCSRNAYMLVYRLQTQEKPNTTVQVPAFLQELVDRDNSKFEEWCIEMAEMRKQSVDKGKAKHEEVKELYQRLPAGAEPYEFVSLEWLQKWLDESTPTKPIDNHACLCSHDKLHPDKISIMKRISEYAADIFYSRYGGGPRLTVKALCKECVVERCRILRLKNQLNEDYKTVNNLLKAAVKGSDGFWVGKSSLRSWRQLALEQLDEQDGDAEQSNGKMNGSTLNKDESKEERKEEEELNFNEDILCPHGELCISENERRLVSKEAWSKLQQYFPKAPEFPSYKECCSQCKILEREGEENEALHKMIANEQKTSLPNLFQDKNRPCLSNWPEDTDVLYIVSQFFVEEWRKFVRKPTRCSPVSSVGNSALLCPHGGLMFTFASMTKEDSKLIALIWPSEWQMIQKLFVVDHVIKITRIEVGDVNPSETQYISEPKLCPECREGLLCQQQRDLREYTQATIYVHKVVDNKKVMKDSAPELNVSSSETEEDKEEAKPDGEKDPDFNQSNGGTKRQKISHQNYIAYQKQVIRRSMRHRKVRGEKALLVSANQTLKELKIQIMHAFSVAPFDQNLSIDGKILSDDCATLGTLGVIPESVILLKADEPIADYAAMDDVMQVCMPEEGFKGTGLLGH
How it was run: as §1

[5] = molecular target: T4, USP5 (UniProt P45974)
T4 sequence (whole entry): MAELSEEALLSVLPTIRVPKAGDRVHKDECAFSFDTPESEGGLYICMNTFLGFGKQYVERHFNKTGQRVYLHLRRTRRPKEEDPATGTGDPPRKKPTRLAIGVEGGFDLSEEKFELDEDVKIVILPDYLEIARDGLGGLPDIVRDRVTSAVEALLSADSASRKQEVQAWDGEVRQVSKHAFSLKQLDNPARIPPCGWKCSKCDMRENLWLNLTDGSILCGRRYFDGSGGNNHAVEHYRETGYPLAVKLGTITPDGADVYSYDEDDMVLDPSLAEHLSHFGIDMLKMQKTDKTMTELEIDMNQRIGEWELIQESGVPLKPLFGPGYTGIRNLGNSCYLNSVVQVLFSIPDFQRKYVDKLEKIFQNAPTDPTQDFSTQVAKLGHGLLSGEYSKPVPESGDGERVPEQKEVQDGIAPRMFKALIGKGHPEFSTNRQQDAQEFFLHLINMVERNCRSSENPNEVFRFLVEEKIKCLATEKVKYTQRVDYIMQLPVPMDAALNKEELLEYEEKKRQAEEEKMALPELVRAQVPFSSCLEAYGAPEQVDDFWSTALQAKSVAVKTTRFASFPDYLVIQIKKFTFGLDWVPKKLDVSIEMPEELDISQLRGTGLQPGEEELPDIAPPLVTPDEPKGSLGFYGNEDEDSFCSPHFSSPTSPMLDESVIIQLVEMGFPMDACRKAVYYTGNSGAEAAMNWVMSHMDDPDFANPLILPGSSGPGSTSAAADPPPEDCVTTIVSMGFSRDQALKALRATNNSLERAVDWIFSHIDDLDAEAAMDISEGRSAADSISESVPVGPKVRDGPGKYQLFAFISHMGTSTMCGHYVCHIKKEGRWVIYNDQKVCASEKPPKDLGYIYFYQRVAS
How it was run: as §1

[6] = molecular target: USP54 (UniProt Q70EL1)
Chain of USP54 (Q70EL1 whole entry): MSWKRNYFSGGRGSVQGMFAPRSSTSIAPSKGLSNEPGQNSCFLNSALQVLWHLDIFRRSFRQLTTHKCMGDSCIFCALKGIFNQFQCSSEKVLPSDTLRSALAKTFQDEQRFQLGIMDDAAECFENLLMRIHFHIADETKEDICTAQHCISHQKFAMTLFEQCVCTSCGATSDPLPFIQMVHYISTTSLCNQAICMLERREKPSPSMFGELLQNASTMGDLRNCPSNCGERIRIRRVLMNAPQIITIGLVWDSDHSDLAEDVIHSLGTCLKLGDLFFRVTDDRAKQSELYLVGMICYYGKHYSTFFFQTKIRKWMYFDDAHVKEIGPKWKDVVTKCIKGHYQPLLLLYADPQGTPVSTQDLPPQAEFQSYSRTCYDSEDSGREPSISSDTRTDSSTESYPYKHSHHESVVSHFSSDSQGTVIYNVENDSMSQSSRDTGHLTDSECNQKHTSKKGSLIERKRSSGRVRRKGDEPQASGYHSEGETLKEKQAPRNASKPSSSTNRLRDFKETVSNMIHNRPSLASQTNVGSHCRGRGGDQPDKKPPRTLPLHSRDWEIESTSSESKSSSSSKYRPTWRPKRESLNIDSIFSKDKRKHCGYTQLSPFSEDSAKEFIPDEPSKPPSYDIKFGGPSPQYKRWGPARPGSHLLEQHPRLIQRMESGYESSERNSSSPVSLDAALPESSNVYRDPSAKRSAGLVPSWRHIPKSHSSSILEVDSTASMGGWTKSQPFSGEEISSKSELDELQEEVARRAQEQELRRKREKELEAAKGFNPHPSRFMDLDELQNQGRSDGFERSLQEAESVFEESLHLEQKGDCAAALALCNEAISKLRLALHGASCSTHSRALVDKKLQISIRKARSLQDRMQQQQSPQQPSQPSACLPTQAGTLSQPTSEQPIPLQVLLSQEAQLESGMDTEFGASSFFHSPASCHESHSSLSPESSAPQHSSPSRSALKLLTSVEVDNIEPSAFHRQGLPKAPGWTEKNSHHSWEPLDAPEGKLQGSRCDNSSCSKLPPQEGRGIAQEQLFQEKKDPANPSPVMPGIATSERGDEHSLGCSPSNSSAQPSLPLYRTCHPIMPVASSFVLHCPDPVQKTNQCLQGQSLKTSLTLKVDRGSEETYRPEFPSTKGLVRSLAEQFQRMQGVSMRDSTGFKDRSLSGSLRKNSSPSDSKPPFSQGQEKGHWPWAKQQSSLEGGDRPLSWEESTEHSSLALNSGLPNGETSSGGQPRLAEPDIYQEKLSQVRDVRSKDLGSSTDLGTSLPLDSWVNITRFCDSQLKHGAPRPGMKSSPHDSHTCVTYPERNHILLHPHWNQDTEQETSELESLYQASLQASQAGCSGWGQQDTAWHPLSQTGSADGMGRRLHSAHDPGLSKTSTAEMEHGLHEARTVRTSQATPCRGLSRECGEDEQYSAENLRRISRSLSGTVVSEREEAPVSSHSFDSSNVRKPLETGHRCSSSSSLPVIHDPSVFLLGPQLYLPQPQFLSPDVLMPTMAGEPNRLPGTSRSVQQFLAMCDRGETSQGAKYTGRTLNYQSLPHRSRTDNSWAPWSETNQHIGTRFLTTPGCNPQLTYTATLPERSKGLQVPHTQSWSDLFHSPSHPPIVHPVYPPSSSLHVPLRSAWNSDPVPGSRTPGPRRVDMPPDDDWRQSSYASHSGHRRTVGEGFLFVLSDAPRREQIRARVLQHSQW
How it was run: as §1

[7] = molecular target: USP7 (UniProt Q93009)
How it was run: as §1

[8] = molecular target: T5, USP8 (UniProt P40818)
T5 sequence (whole entry): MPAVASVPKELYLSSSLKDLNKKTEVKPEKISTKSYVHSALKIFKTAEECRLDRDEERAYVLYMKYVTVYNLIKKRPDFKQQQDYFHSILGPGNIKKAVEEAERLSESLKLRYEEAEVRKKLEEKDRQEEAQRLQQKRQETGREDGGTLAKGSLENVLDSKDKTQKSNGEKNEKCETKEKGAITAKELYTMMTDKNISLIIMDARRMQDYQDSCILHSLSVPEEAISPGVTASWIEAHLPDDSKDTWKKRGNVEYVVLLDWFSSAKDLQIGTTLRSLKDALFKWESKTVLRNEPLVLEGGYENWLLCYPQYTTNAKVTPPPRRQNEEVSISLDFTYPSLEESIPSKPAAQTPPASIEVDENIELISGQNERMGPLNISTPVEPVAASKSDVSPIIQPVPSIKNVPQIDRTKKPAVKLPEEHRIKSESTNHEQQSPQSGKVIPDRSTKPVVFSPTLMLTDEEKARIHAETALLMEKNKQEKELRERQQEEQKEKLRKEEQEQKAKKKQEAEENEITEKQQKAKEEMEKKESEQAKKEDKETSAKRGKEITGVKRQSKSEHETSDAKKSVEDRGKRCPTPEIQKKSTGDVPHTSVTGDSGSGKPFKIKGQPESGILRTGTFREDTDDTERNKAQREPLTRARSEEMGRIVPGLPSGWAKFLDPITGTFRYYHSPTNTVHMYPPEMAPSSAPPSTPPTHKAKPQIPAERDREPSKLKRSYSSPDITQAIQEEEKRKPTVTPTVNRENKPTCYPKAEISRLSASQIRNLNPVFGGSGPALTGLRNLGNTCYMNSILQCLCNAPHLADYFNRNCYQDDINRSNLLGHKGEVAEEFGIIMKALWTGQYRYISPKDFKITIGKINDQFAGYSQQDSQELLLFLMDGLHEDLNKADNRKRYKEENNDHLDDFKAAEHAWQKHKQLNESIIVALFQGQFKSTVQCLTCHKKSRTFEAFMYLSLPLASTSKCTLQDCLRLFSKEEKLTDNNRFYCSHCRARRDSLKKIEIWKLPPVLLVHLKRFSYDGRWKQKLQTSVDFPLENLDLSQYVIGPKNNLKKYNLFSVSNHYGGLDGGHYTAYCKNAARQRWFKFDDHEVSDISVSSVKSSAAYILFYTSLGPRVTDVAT
How it was run: as §1

[9] = molecular target: USP9X (UniProt Q93008)
Chain of USP9X (Q93008 whole entry): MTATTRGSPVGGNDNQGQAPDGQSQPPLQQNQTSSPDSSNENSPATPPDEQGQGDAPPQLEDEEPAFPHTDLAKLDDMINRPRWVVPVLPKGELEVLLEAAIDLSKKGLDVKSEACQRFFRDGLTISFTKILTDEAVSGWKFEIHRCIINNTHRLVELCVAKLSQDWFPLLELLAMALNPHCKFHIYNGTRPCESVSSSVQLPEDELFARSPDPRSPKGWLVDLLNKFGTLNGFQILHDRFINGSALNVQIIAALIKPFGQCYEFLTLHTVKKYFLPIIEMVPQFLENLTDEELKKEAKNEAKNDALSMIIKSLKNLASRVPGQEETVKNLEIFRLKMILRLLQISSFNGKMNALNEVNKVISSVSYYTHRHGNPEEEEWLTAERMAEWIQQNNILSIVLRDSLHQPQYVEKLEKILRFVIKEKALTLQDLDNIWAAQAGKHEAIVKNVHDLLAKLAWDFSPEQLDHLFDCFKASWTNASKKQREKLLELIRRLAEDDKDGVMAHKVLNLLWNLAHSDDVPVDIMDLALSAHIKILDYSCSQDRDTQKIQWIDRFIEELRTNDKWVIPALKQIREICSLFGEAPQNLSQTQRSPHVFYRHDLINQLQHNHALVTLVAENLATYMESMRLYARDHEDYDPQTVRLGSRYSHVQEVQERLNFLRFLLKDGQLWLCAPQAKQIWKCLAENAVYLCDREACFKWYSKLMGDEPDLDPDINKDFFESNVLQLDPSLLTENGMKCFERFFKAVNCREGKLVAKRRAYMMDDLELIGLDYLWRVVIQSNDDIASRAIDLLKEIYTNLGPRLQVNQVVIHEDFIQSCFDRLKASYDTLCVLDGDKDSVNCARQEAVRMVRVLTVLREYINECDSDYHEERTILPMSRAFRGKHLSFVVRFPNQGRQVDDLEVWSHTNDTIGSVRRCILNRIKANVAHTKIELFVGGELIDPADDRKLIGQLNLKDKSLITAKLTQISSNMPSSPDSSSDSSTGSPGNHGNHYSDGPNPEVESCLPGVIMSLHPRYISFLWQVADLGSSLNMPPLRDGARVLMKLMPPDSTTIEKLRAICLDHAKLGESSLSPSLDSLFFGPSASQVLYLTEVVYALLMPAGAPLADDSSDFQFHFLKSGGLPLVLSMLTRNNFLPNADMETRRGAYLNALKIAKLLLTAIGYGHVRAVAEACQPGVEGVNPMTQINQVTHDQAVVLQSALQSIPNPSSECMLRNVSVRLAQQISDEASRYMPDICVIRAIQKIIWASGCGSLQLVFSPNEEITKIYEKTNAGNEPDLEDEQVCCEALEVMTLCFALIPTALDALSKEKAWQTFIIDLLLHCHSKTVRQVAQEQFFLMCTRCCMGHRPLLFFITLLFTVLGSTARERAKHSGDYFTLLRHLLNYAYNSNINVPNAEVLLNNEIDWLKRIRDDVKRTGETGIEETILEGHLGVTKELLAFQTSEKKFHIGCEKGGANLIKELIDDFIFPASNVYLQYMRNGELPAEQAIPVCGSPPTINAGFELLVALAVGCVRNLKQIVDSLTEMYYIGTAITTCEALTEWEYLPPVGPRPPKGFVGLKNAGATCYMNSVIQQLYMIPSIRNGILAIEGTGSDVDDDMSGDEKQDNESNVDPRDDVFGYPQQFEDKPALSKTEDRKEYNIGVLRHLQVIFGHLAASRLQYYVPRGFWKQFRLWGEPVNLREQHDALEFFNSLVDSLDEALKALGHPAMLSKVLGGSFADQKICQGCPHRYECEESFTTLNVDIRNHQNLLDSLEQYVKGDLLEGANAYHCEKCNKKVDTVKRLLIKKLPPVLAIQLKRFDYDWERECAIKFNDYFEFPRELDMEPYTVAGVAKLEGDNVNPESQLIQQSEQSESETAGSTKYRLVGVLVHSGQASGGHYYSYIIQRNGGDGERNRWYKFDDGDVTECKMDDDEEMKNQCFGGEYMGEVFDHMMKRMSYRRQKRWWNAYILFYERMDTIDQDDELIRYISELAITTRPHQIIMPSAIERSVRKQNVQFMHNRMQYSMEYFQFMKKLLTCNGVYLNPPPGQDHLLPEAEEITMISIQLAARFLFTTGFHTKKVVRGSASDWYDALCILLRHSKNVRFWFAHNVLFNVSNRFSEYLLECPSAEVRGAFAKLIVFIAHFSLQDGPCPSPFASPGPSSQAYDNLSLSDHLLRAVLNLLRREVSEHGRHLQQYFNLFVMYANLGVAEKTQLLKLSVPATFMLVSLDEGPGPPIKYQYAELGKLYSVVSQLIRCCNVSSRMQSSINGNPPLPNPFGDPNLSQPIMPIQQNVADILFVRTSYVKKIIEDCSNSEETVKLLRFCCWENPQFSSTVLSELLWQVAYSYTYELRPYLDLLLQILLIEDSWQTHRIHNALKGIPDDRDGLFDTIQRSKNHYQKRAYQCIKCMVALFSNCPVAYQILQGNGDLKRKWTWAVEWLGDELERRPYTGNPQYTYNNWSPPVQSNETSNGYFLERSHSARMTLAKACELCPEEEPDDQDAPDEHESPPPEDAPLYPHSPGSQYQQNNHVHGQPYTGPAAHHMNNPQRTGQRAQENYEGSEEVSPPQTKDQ
How it was run: as §1

[10] = molecular target: UniProt O00487
Chain of UniProt O00487 (O00487 whole entry): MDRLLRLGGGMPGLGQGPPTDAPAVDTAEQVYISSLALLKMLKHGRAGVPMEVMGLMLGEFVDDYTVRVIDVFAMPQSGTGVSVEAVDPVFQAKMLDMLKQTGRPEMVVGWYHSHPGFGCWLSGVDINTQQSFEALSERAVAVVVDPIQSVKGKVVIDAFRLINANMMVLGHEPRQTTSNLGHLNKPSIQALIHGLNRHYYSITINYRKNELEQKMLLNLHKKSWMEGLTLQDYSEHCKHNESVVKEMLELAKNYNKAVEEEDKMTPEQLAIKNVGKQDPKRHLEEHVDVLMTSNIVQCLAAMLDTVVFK
How it was run: as §1

Compound | log2 ratio of Biotin-Ahx-Ub-VS probe labelling [1] | log2 ratio of Biotin-Ahx-Ub-VS probe labelling [2] | log2 ratio of Biotin-Ahx-Ub-VS probe labelling [3] | log2 ratio of Biotin-Ahx-Ub-VS probe labelling [4] | log2 ratio of Biotin-Ahx-Ub-VS probe labelling [5] | log2 ratio of Biotin-Ahx-Ub-VS probe labelling [6] | log2 ratio of Biotin-Ahx-Ub-VS probe labelling [7] | log2 ratio of Biotin-Ahx-Ub-VS probe labelling [8] | log2 ratio of Biotin-Ahx-Ub-VS probe labelling [9] | log2 ratio of Biotin-Ahx-Ub-VS probe labelling [10]
O=C(CCl)N1CCOCCC1c1ccccc1 (stereo not given) | 0.345 | -0.0581 | -0.596 | 0.0099 | 0.135 | 0.504 | -0.526 | -0.109 | -0.168 | -0.00106
Cc1ccccc1OCC(=O)N1CCN(C(=O)CCl)CC1 | 0.258 | -0.329 | -1.19 (active) | -0.356 | 0.0461 | -0.923 | -0.701 | 0.0472 | -0.0136 | 0.0797
CN1C(=O)c2ccc(NC(=O)CCl)cc2C1=O | 0.714 | -0.152 | -0.217 | -0.208 | -0.508 | 0.112 | -0.743 | -0.236 | -0.202 | 0.0214
Cc1ccc(N(CCC#N)C(=O)CCl)cc1C | -0.126 | -0.12 | -0.28 | -1.01 (active) | 0.408 | -0.137 | -1.27 (active) | -0.394 | -0.324 | -0.246
